± gives the standard deviation of the averaged measurements. In all, about 25,000 sequences were measured (“ln(normalized median fluorescence intensity)”: median about 8.9, highest 2% from about 10 on). What follows is part of a selection rich in the highest values, with near analogues and random picks from the rest.
test system: PfAP2-LT AP2 domain (GST-tagged); assay: gcPBM binding intensity (ln(normalized median fluorescence intensity)); higher = stronger DNA binding
Summary of the method: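 An Agilent 4 × 180k array carrying primer-extended double-stranded 36-bp intergenic genomic probes and negative controls received GST-tagged P. falciparum DNA-binding domains expressed in E. coli, about 25 μg on average, for 1 h. The binding buffer contained 1× PBS, 1% milk, 0.2 mg/ml BSA, 0.5% salmon testes DNA and 0.03% Triton X-100. Binding intensity is the top Masliner-normalised natural-log median intensity across replicate spots of either probe orientation, read after Alexa488 anti-GST antibody staining and a 488 nm scan.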

Sequence | gcPBM binding intensity (ln)
TTTTTTTTTTAAATGTGTCCTCATTATAATATATGT [XGTACX_site5331] | 8.65 ± 0.47
AAATAAATATATATATGTACATACAAATACACGGTA [XGTACX_site8510] | 9.09 ± 0.4
TATTAATATGGTAATACACACTAATATACTTTTGTT [CACACA_site6860] | 8.89 ± 0.5
TTTTTTTTTTTGTGGGTGCGTTTATAAAAACAGGAA | 8.42 ± 0.33
TAACATATTAATAACATATTTATAATATATTAATAA [TGCATGCA_negctrl_site243] | 8.34 ± 0.43
TAAACACCCATACATACACACATACATACACCCATA [CACACA_site5125] | 9.63 ± 0.18
TATCAAAAAAAAAGTAGTACGATAATAGTTTCCCAA [XGTACX_site1812] | 8.73 ± 0.4
GTAAGAAACAGACACACACACATATATATATATATA [CACACA_site794] | 10.21 ± 0.064
AAATTATAATTAGGAACACACATATATATATATATA [CACACA_site3098] | 9.78 ± 0.29
TTTTTTTCTTGTTTTAAATAATATACTGGAAAAAAA [CACACA_negctrl_site585] | 7.88 ± 0.33
TGAACAGACGAGCACACACACACATATATATATATA [CACACA_site1019] | 10.3 ± 0.2
TTTTTTTTCAAAAATACAAAAAAAAAAGAAAAAAAC [CACACA_negctrl_site625] | 8.5 ± 0.4
TTACACTAAATATGTTCACACATTTTTTCCATCATA [CACACA_site4647] | 8.79 ± 0.45
AAAAAAAACAGACACACACACATAAATATAAATAAA [CACACA_site6214] | 9.74 ± 0.31
TGTCTTATTTATATTACACACTATATGAAAAAATAT [CACACA_site6807] | 8.6 ± 0.38
ATATATATATGAATCACACACAAAAAATATAGAGAT [CACACA_site3913] | 9.51 ± 0.41
TAAAAGGGGATATATGAACACACAAAAAAAAAATAT [CACACA_site8940] | 9.04 ± 0.64
ATATATTTAAATAAAAGTACGTAAAGGTATATTTAA [XGTACX_site8088] | 8.88 ± 0.44
TTTATTAATAAACACACACACACACCCAAAATAAAA [CACACA_site7966] | 10.2 ± 0.18

Sequence | gcPBM binding intensity (ln)
CACACGCACGGACACACACACATATAAAATCTATAT [CACACA_site6428] | 9.85 ± 0.57
TGGTATATATTTCCTTGTACATATAATATATATTGT [XGTACX_site3961] | 8.94 ± 0.51
AAAGAAAGAAGACACACACACATATATAAATATCAA [CACACA_site7715] | 9.88 ± 0.23
AAATTATAATATAATACACACATAAAAAAAAAATCA [CACACA_site3634] | 9 ± 0.44
TTATATAAAGAATGTACACACAGAAATGCACCCACA [CACACA_site2282] | 9.39 ± 0.2
TTCTATTCAAATGCAAAATTATTAAATAAAAAATAA [GTGCAC_negctrl_site708] | 8.31 ± 0.43
TCAAATATATAGAATACACACATGGATATAAGAAAT [CACACA_site4065] | 9.2 ± 0.4
TATACGCAGAAACACACACACATACACCCACATACA [CACACA_site1723] | 10 ± 0.26
TGCACGCACAGACACACACACAACTAAAAAATAATG [CACACA_site7250] | 9.54 ± 0.49
TATAGATACATATACACACACACACCCACATATATA [CACACA_site3436] | 9.94 ± 0.11
AATAGAATAATCCTTACACACACACCCACACGAATA [CACACA_site8053] | 9.87 ± 0.16
TATAAATATACACCCACACACATATATATATATATA [CACACA_site3745] | 9.94 ± 0.16
ATTTGGCAGAAACACACACACACACCCACCCACATA [CACACA_site589] | 10.2 ± 0.35
TGGTAATACCCATACACACACACATACCCATATATA [CACACA_site5509] | 9.76 ± 0.33
ATGATATGCAATTTAGTGCATAACAAAATTGGTATA | 8.79 ± 0.5
GTATTATAGTATAATACACACCCAAATATTAAAAAG [CACACA_site7404] | 9.02 ± 0.41
ATAATACACAAGCACACACACACACGGATATTTATA [CACACA_site6714] | 10.4 ± 0.23
CATATTTGGAAACACACACACATATTTATATATATA [CACACA_site3569] | 9.62 ± 0.38
AACATAAGTAAGAATACATGCGGAAATTATATAGAA [TGCATGCA_site112] | 9.03 ± 0.38

Sequence | gcPBM binding intensity (ln)
AAAAAAAAAAAAAACACACACACACCCATACAAAAT [CACACA_site1446] | 10.12 ± 0.064
ACTAAATAAATAAATATAATATATAAATATGTATGT [TGCATGCA_negctrl_site583] | 8.78 ± 0.43
ATGAAAAAAAATAAAAAATATATATATATATATATA [CACACA_negctrl_site236] | 9.4 ± 0.4
AGTAAATTATATATCTGTACATATATATATGTGTAT [XGTACX_site5519] | 9.04 ± 0.28
AAAAAAAAAATATACACACACATATAAATATAAATA [CACACA_site7574] | 9.34 ± 0.42
TATACATACCCACCCACACACAAAAAAAAAAAAAAA [CACACA_site4632] | 9.76 ± 0.3
CATACATACATACATACACACATACAGATATATATA [CACACA_site4890] | 9.4 ± 0.38
AAGGATCACAGACAAACACACATATATATATATATA [CACACA_site4469] | 10.1 ± 0.16
CACGCACGCACATACACACACATACACATATAAATA [CACACA_site6907] | 9.72 ± 0.45
GTTTGATTAAACTTGACACACATATATATAAATATA [CACACA_site1784] | 8.71 ± 0.44
AAAAATTAAAAGAAAATACACACCTGTGGGTGCTTA [CACACA_site1988] | 8.54 ± 0.47
TGGGAGCACAGACACACACACACACCCATATATATA [CACACA_site335] | 9.98 ± 0.36
TAGAATATCCCCTACACACCCAAATAATTTACAAAT [CACACA_site4825] | 9.3 ± 0.35
ATTTGGCATGGACACACACACACACCGACAGACATA [CACACA_site4491] | 10 ± 0.27
AACATATAAAAATATGCACACACAGGAATACAAACA [CACACA_site8127] | 9.89 ± 0.45
AGTACAGACATAGACACACACACACCCATAAAAAAA [CACACA_site1515] | 9.99 ± 0.45
CATATAAAAGGACACACACACACATATAAATATGTA [CACACA_site6568] | 9.88 ± 0.3
TTTTGGTATACGTAATTATATAATATGTTAATCAAT [CACACA_negctrl_site645] | 8.61 ± 0.36
